# Sfp inh – inhibitors of Bacillus subtilis Sfp phosphopantetheinyl transferase; Biochemical Sfp PPTase activity, qHTS; AID 1490; Potency, µM, for the others: largest response in the series, negative = inhibition, hits mostly inhibitors; 3.5% of 310,000 active;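 note: the enzyme is Sfp with the accession as filed and its product quenches rhodamine fluorescence; 0% = enzyme reaction without inhibitor and -100% = no enzyme wells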
#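 Fluorescence-quenching assay with 15 nM Sfp, 5 uM rhodamine-CoA and 12.5 uM BHQ-2-labelled ybbR peptide in pH 7.6 Hepes/MgCl2 buffer. Enzyme was pre-incubated with compound for 15 min at room temperature. Rate was taken from the 30-min fluorescence change (525/598 nm).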
# rTrxR1 inhibitor – blocks rat thioredoxin reductase 1; recombinant rTrxR1, NADPH fluorescence consumption, selenite substrate; 1% of 390,000 active; Potency, µM (top dose mostly 114 µM), for inactives: at the highest dose activity change, negative = inhibition, hits mostly inhibitors; O89049; note: nearly all actives have a fitted effect of over 65% in size
#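 Rat TrxR1 (90 nM in the dispensed reagent) was pre-reduced with 400 uM NADPH for 5 min at room temperature, then incubated with compound for 15 min. After 400 uM selenite was added, NADPH fluorescence (Ex 340/Em 450 nm) was followed for 8 min.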
# TrxR1 substrate – is turned over as a substrate by rat TrxR1. O89049. purified TrxR1 substrate turnover, NADPH consumption readout. Potency, µM (top dose mostly 114 µM), inactives show at the top dose activity change, negative = substrate turnover. 0.01% of 390,000 active. AID 588456; note: nearly all actives have a fitted effect of over 50% in size
#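 Rat TrxR1, dispensed at 90 nM, was prereduced with 400 uM NADPH (final) for 5 min at ~22 deg C, then incubated with compound 15 min before 400 uM selenite. A first-read NADPH fluorescence drop versus no-compound background flagged substrates.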
# PLK1 PBD block – blocks phosphopeptide binding to human PLK1 polo-box domain; Plk1 PBD binding of FITC phosphopeptide, fluorescence polarization; Potency, µM, inactives show max response, negative = inhibition, hits mostly inhibitors; 2.8% of 360,000 active; AID 720504; note: series mostly up to about 57 µM; nearly all actives have a fitted effect of over 65% in size
# Target sequence (P53350 whole entry, looked up, the tested form may be a part): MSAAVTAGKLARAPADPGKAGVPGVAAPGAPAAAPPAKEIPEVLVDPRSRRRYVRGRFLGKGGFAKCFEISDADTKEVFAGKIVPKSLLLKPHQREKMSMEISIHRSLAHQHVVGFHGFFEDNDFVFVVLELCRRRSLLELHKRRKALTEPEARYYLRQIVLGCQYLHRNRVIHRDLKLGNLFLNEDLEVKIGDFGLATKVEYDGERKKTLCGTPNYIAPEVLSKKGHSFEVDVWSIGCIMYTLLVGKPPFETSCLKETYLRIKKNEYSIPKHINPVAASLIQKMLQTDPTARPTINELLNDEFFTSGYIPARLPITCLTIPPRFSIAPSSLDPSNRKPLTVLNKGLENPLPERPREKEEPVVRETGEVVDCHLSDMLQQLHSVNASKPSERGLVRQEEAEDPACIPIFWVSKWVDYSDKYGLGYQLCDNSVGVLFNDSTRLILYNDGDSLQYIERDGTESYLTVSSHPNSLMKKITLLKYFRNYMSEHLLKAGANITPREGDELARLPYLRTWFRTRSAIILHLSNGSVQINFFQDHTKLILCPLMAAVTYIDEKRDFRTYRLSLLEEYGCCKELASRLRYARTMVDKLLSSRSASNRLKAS
# VDR inh – inhibitors of human vitamin D receptor; P11473; VDR-SRC2-3 peptide fluorescence polarization, 2 h; Potency, µM, for the others: max response, negative = inhibition, hits mostly inhibitors; 0.93% of 400,000 active; AID 504847
#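 VDR–SRC2-3 interaction, FP format. Cmpds 23 nl via pintool, brief spin, 2 h ambient incubation.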
# IDH1 R132H inh – inhibitors of human mutant IDH1 R132H | Potency, µM (highest dose often 76.6 µM), for inactives: at the highest dose activity change, negative = inhibition, usual class: inhibitors | 0.093% of 390,000 active | IDH1-R132H enzyme, NADPH consumption, diaphorase/resazurin fluorescence | AID 602179; note: nearly all actives have a fitted effect of over 65% in size
#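 IDH1-R132H (0.5 ug/mL dispensed) in pH 7.5 Tris buffer was preincubated 30 min with compound, then given a substrate mix of 0.016 mM NADPH and 2 mM alpha-KG for 80 min at room temperature; remaining NADPH was read by diaphorase/resazurin fluorescence.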
# An asterisk follows results filed as active; ? = inconclusive; · = no result shown; [ ] = dose if it differs, or a comment. In the library only some 5.2% were active in any assay of this set; here they are far more common. Calls come from the whole dose curve; as a rule, active = well fitted curve in the direction sought with a large enough effect; inconclusive = small, poorly fitted or top-dose-only effect, or another doubt; inactive = no such curve, though single readings can be large; an effect the other way counts as inactive or inconclusive. Unless noted, % is set by controls: 0 for no effect and ±100 for the full control effect; potency is the fitted concentration of half-maximal effect.
SMILES,Sfp inh,rTrxR1 inhibitor,TrxR1 substrate,PLK1 PBD block,VDR inh,IDH1 R132H inh
COc1ccc2cc([C@H](C)C(=O)N(C)Cc3ccccc3N3CCCC3)ccc2c1,-13.8%,-6.5%,2.3%,-8.2%,15.4%,-0.2%
Cc1nc(=S)n(-c2ccccc2)[nH]1,?,-21.1%,13.3%[57.1 µM],-17.9%,4.1%,1.4%
CN1CCN(c2ncc3nc(-c4ccc(Cl)cc4)c(=O)n(C4CC4)c3n2)CC1,-11.6%,·,·,·,-0.5%,·
COCCN(C(=S)Nc1c(C)cccc1C)C(C)c1cccnc1 (stereo not drawn),-6.0%,5.6%,1.5%,-4.2%,-3.4%,-0.2%
NC(=O)c1ccc(NC(=O)C2CC2)cc1,10.0%,12.8%[57.1 µM],7.1%[57.1 µM],-17.0%,-16.0%,-7.1%
COc1ccc2[nH]c(=O)c(NC(N)=S)nc2c1,35.5µM*,17.9%,2.9%,-7.0%,-0.4%,2.4%
C/C(=N\O)C(=O)C(CN1CCCCC1)CN1CCCCC1,-9.5%,0.447µM*,20.0%[57.1 µM],?,-11.7%,5.1%
S=C(SSC(=S)N1CCOCC1)N1CCOCC1,·,·,·,1.5µM*,·,·
O=C(NCc1ccccn1)c1ccccc1OCc1ccc(Cl)cc1Cl,·,27.4%,2.5%,-10.7%,14.1%,0.7%
CC1(C)Cc2c(sc3c2C(=O)N(c2ccccc2)C2=NCCN23)CS1,89.1µM*,-9.1%,34.8%,-7.0%,11.6%,6.8%
Nc1nc(=S)c2n[nH]nc2[nH]1,·,-20.1%,-4.8%,·,-10.7%,·
Cc1cc(/C=C(\C#N)C(=O)O)c(C)n1CC1CCCO1 (stereo not drawn),18.7%,-24.3%,-18.2%,2.99µM*,?,11.3%
COc1cc(/C=C2/C(=O)N(c3ccc(C)c(C)c3)N=C2C)cc([N+](=O)[O-])c1O,-3.9%,-8.8%,-5.3%,-22.7%,-9.7%,2.7%
O=c1nc2c(O)cccn2c2c1c(=O)[nH]c1ccccc12,-14.1%,?,-6.0%,23.8µM*,2.2%,7.6%
NC(=S)N/N=C/c1cn(-c2ccccc2)nc1-c1cccnc1,-2.8%,7.2%,-2.5%,3.36µM*,28.2µM*,-3.4%
COc1ccc(-c2nc3c(c(SCC(=O)N4CCCCC4)n2)Cc2cc(Cl)ccc2O3)cc1,·,9.2%,-0.5%,·,89.1µM*,10.2%
C/C(=N\NC(=O)c1nnn(-c2nonc2N)c1-c1cccs1)c1ccncc1,10.9%,35.5µM*,1.6%,-0.6%,-12.1%,3.2%
CN(C)S(=O)(=O)c1cccc(NC(=S)Nc2cccc3cnccc23)c1,2.51µM*,39.8µM*,-4.6%,16.8µM*,?,8.8%
COc1cc(OC)cc(C(=O)OCCCOC(=O)c2cc(OC)cc(OC)c2)c1,-13.1%,12.0%,-5.9%,-7.7%,6.0%,-15.0%
Cc1ccc(C2C(C#N)=C(N)Oc3c2sc2ccccc32)o1 (stereo not drawn),56.2µM*,·,·,·,·,·
CC(C)n1c(=S)[nH]c2cc(Cl)ccc21,79.4µM*,?,?,?,12.1%,1.5%
O=C(CBr)c1ccc([N+](=O)[O-])c(CS(=O)(=O)c2ccc(Cl)cc2)c1,56.2µM*,?,3.3%[57.1 µM],-23.0%,35.5µM*,-8.8%
O=C(Nc1ccc(Cc2ccc(NC(=O)C3CC3)cc2)cc1)C1CC1,11.6%,25.2%,2.7%,26.7µM*,-6.0%,2.0%
O=C(CSc1nnnn1C1CCCCC1)N1CCCC1,1.0%,-8.0%,0.0%,-9.9%,-21.4%,8.2%
CCn1c(/C=C/c2ccc(O)cc2)nc2ccccc2c1=O,-5.8%,-5.3%[11.4 µM],0.3%[11.4 µM],-12.8%,-19.4%,8.0%
SMILES,Sfp inh,rTrxR1 inhibitor,TrxR1 substrate,PLK1 PBD block,VDR inh,IDH1 R132H inh
CC(=O)c1cccc(NC(=O)C2Cc3c(-c4ccccc4Oc4ccccc4)ccnc3O2)c1 (stereo not drawn),·,·,·,-5.0%,·,·
O=C(NN1CCOCC1)c1cn(-c2ccccc2)nc1-c1cccs1,0.2%,14.6%,-2.8%,23.8µM*,-18.7%,-4.5%
FC(F)(F)c1ccccc1-c1ccc2ncnc(NCc3cccnc3)c2c1,-7.1%,·,·,·,?,·
COc1ccc(/C=c2\[nH]c(=O)/c(=C/c3ccc(OC)cc3)[nH]c2=O)cc1,·,21.4%,6.9%,·,·,·
S=C(NC1CCCCC1)c1ccc2c(c1)OCO2,?,-14.7%,-6.0%,18.9µM*,-18.7%,4.1%
CC(=O)NCCNc1nc2cc(-c3cccc(Cl)c3)sc2c(=O)n1C,·,·,·,-6.5%,·,·
COc1c2c(c(C(=O)/C=C/C(C)=C/c3ccccc3)c3c1OCO3)CCN(C)C2,-8.8%,·,·,·,44.7µM*,·
CC(=O)NC1C(=O)N(CCN2CCOCC2)c2ccc(F)cc21 (stereo not drawn),70.8µM*,0.2%,-1.8%,-11.7%,?,?
O=S(=O)(Nc1nc2ccccc2nc1Nc1ccc(N2CCOCC2)cc1)c1cc(Cl)ccc1Cl,28.9%,8.4%,-2.7%,11.9µM*,-23.1%,1.2%
O=C(COC(=O)c1ccncc1)Nc1cccc(Cl)c1,-1.1%,22.8%[57.1 µM],12.1%[57.1 µM],21.2µM*,-18.9%,-2.5%
CCCC(=O)Nc1sc2c(c1C(=O)OCC)CC(C)(C)OC2,9.6%,8.8%[57.1 µM],6.2%[57.1 µM],-3.1%,11.8%,0.0%
Oc1ccc(-c2n[nH]c(=S)n2Cc2ccco2)cc1,-1.8%,?,-1.0%,-14.4%,10.8%,1.5%
Nc1nonc1C(=O)N/N=C/c1ccc(-c2cccc(C(=O)O)c2)o1,56.2µM*,·,·,·,·,·
CC(C)CSc1n[nH]c(=S)s1,35.5µM*,-16.3%[57.1 µM],7.1%[57.1 µM],7.52µM*,-16.4%,7.2%
COc1ccc(C2Nc3ccccc3C(=O)N2c2cccc3ccccc23)cc1COc1c(C)cccc1C (stereo not drawn),·,32.4%,20.8%,·,-1.1%,·
CC(C)NC(=O)N1CCC2(CC1)CCN(C(=O)c1ccco1)CC2,26.0%,·,·,·,-1.0%,·
O=C(Nc1nnc(-c2ccco2)s1)C1CCCCC1,50.1µM*,-8.8%,0.3%,-4.7%,2.6%,6.9%
Cc1noc(C)c1COc1ccc(C(=O)OC(C)C(=O)Nc2ccc(N3CCOCC3)cc2)cc1 (stereo not drawn),11.7%,-10.1%,-7.2%,1.6%,6.6%,0.3%
COc1ccc2c(c1)C(NC(C)=O)C(=O)N2C (stereo not drawn),-5.6%,-7.7%,-7.5%,-1.7%,5.2%,5.0%
CCOC(=O)CN1NC2(CCC(C(C)(C)C)CC2)NC1=S (stereo not drawn),22.4µM*,-5.1%,2.5%,-2.5%,8.9%,-1.6%
CCOc1cc(CNC2CCCC2)cc(Cl)c1OCc1ccc(F)cc1,39.8µM*,18.3%,9.1%,-2.4%,1.3%,6.0%
O=C(N/N=C/c1ccc(-c2ccc(S(=O)(=O)Nc3ncccn3)cc2)o1)c1cc2ccccc2cc1O,50.1µM*,?,8.1%,26.7µM*,2.8%,-5.8%
COc1ccc2c(c1)cc(CNc1ccc(OC)c(OC)c1)c(=O)n2CC(=O)Nc1ccccc1C,·,4.8%,0.9%,·,1.8%,12.7%

# Screening data deposited in PubChem BioAssay by National Center for Advancing Translational Sciences (NCATS).
